According to PubChem BioAssay AID1159580 (chemical genetic matrix, 2015):
“And” between values parts separate entries of the source, which are not always exact repeats. Equal values may be shown once. Out of some 5,500 compounds screened, about 2,000 (36%) were called active. Another 18% or so got no clear call; they are omitted. Cut-off read from the data, not from the text of the source: active = normalized growth mostly below about 0.91 (no sharp cut-off); inconclusive = no clear call, values can overlap the other calls; inactive = mostly above about 0.92. The list shows a part of the results.

Assay: chemical genetic growth profiling, strain panel (AID 1159580);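 note: tested at 20 µM; growth read once vehicle control cultures reached saturation at 30 °C; 1 = growth at the plate median or of vehicle wells; lower values mean less growth of the strain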
Details: S. cerevisiae deletion strains, growth OD

SMILES: CC(=O)O[C@@H]1C[C@@]2(C)[C@H](c3ccoc3)C[C@H]3O[C@]32[C@]2(C)C(=O)C(O)=C3C(C)(C)C(=O)C=C[C@]3(C)C12 (some centres not stated)
- normalized growth (locus YAL021C, strain ccr4, stronger effect = lower value): 0.983 (inactive)
- normalized growth (locus YAL026C, strain drs2, stronger effect = lower value): 0.892 (active)
- normalized growth (locus YAL030W, strain snc1, stronger effect = lower value): 0.968 (inactive)
- normalized growth (locus YBL061C, strain skt5, stronger effect = lower value): 0.953 (inactive)
- normalized growth (locus YBR009C, strain hhf1, stronger effect = lower value): 0.867 (active)
- normalized growth (locus YBR021W, strain FUR4, stronger effect = lower value): 1.05 (inactive)
- normalized growth (locus YBR023C, strain chs3, stronger effect = lower value): 0.947 (inactive)
- normalized growth (locus YBR171W, strain sec66, stronger effect = lower value): 0.929 (inactive)
- normalized growth (locus YBR229C, strain ROT2, stronger effect = lower value): 0.927 (inactive)
- normalized growth (locus YBR231C, strain swc5, stronger effect = lower value): 0.94 (inactive)
- normalized growth (locus YBR279W, strain paf1, stronger effect = lower value): 0.97 (inactive)
- normalized growth (locus YCL011C, strain gbp2, stronger effect = lower value): 0.88 (active)
- normalized growth (locus YCL016C, strain dcc1, stronger effect = lower value): 0.969 (inactive)
- normalized growth (locus YCL029C, strain bik1, stronger effect = lower value): 0.907 (active)
- normalized growth (locus YCL061C, strain MRC1, stronger effect = lower value): 0.96 (inactive)
- normalized growth (locus YCL069W, strain vba3, stronger effect = lower value): 0.956 (inactive)
- normalized growth (locus YCR088W, strain abp1, stronger effect = lower value): 0.951 (inactive)
- normalized growth (locus YDL005C, strain med2, stronger effect = lower value): 0.958 (inactive)
- normalized growth (locus YDL035C, strain GPR1, stronger effect = lower value): 0.914 (inactive)
- normalized growth (locus YDL040C, strain nat1, stronger effect = lower value): 0.953 (inactive)
- normalized growth (locus YDL074C, strain BRE1, stronger effect = lower value): 0.754 (active)
- normalized growth (locus YDL101C, strain DUN1, stronger effect = lower value): 0.933 (inactive)
- normalized growth (locus YDL134C, strain PPH21, stronger effect = lower value): 0.921 (inactive)
- normalized growth (locus YDL185W, strain tfp1, stronger effect = lower value): 0.931 (inactive)
- normalized growth (locus YDL192W, strain arf1, stronger effect = lower value): 0.822 (active)
- normalized growth (locus YDR001C, strain nth1, stronger effect = lower value): 0.968 (inactive)
- normalized growth (locus YDR069C, strain doa4, stronger effect = lower value): 0.942 (inactive)
- normalized growth (locus YDR101C, strain arx1, stronger effect = lower value): 0.908 (active)
- normalized growth (locus YDR137W, strain rgp1, stronger effect = lower value): 0.639 (active)
- normalized growth (locus YDR150W, strain NUM1, stronger effect = lower value): 0.969 (inactive)
- normalized growth (locus YDR159W, strain sac3, stronger effect = lower value): 0.777 (active)
- normalized growth (locus YDR162C, strain NBP2, stronger effect = lower value): 0.658 (active)
- normalized growth (locus YDR195W, strain ref2): 1.04 (inactive)
- normalized growth (locus YDR297W, strain sur2, stronger effect = lower value): 0.954 (inactive)
- normalized growth (locus YDR318W, strain mcm21, stronger effect = lower value): 0.844 (active)
- normalized growth (locus YDR334W, strain swr1, stronger effect = lower value): 0.963 (inactive)
- normalized growth (locus YDR335W, strain msn5, stronger effect = lower value): 0.969 (inactive)
- normalized growth (locus YDR388W, stronger effect = lower value): 0.951 (inactive)
- normalized growth (locus YDR392W, strain spt3, stronger effect = lower value): 0.326 (active)
- normalized growth (locus YDR502C, strain sam2, stronger effect = lower value): 0.896 (active)
- normalized growth (locus YEL003W, strain gim4, stronger effect = lower value): 0.927 (inactive)
- normalized growth (locus YEL037C, strain rad23, stronger effect = lower value): 0.961 (inactive)
- normalized growth (locus YEL061C, strain CIN8 (second series), stronger effect = lower value): 0.955 (inactive)
- normalized growth (locus YEL061C, strain CIN8, stronger effect = lower value): 0.965 (inactive)
- normalized growth (locus YER015W, strain faa2, stronger effect = lower value): 0.966 (inactive)
- normalized growth (locus YER016W, strain bim1, stronger effect = lower value): 0.953 (inactive)
- normalized growth (locus YER110C, stronger effect = lower value): 0.953 (inactive)
- normalized growth (locus YER111C, strain swi4, stronger effect = lower value): 0.94 (inactive)
- normalized growth (locus YER155C, strain BEM2 (second series), stronger effect = lower value): 0.826 (active)
- normalized growth (locus YER155C, strain BEM2, stronger effect = lower value): 0.902 (active)
- normalized growth (locus YER167W, strain BCK2, stronger effect = lower value): 0.896 (active)
- normalized growth (locus YFR010W, strain ubp6, stronger effect = lower value): 0.955 (inactive)
- normalized growth (locus YGL078C, strain dbp3, stronger effect = lower value): 0.975 (inactive)
- normalized growth (locus YGL086W, strain mad1, stronger effect = lower value): 0.839 (active)
- normalized growth (locus YGL167C, strain pmr1, stronger effect = lower value): 0.957 (inactive)
- normalized growth (locus YGL173C, strain kem1, stronger effect = lower value): 0.924 (inactive)
- normalized growth (locus YGL227W, strain vid30, stronger effect = lower value): 0.964 (inactive)
- normalized growth (locus YGL240W, strain doc1, stronger effect = lower value): 0.94 (inactive)
- normalized growth (locus YGL248W, strain PDE1, stronger effect = lower value): 0.933 (inactive)
- normalized growth (locus YGL253W, strain hxk2, stronger effect = lower value): 0.866 (active)
- normalized growth (locus YGR078C, strain PAC10, stronger effect = lower value): 0.844 (active)
- normalized growth (locus YGR135W, strain pre9, stronger effect = lower value): 0.954 (inactive)
- normalized growth (locus YGR229C, strain SMI1, stronger effect = lower value): 0.787 (active)
- normalized growth (locus YGR252W, strain gcn5, stronger effect = lower value): 0.74 (active)
- normalized growth (locus YHR013C, strain ard1, stronger effect = lower value): 0.853 (inactive)
- normalized growth (locus YHR027C, strain rpn1, stronger effect = lower value): 0.965 (inactive)
- normalized growth (locus YHR030C, strain SLT2, stronger effect = lower value): 0.887 (inactive)
- normalized growth (locus YHR079C, strain IRE1 (second series), stronger effect = lower value): 0.952 (inactive)
- normalized growth (locus YHR079C, strain IRE1, stronger effect = lower value): 0.926 (inactive)
- normalized growth (locus YHR094C, strain hxt1, stronger effect = lower value): 0.957 (inactive)
- normalized growth (locus YHR129C, strain ARP1, stronger effect = lower value): 0.889 (active)
- normalized growth (locus YHR142W, strain chs7, stronger effect = lower value): 0.861 (active)
- normalized growth (locus YHR200W, strain rpn10, stronger effect = lower value): 0.943 (inactive)
- normalized growth (locus YIL066C, strain RNR3, stronger effect = lower value): 0.766 (active)
- normalized growth (locus YIL073C, strain SPO22, stronger effect = lower value): 0.811 (inactive)
- normalized growth (locus YIL125W, strain kgd1, stronger effect = lower value): 0.966 (inactive)
- normalized growth (locus YIR030C, strain dcg1, stronger effect = lower value): 0.959 (inactive)
- normalized growth (locus YJL092W, strain hpr5, stronger effect = lower value): 0.945 (inactive)
- normalized growth (locus YJL095W, strain BCK1 (second series), stronger effect = lower value): 0.967 (inactive)
- normalized growth (locus YJL095W, strain BCK1, stronger effect = lower value): 0.749 (active) and 0.918 (inactive)
- normalized growth (locus YJL115W, strain asf1, stronger effect = lower value): 0.98 (inactive)
- normalized growth (locus YJL129C, strain trk1, stronger effect = lower value): 0.822 (active)
- normalized growth (locus YJL134W, strain LCB3, stronger effect = lower value): 0.958 (inactive)
- normalized growth (locus YJL154C, strain vps35, stronger effect = lower value): 0.985 (inactive)
- normalized growth (locus YJL164C, strain tpk1, stronger effect = lower value): 0.927 (inactive)
- normalized growth (locus YJL166W, strain qcr8, stronger effect = lower value): 0.873 (active)
- normalized growth (locus YJL168C, strain set2, stronger effect = lower value): 0.961 (inactive)
